High-throughput results deposited in PubChem by National Center for Advancing Translational Sciences (NCATS).
FH mod: Identification of activators of human fumarate hydratase by quantitative high-throughput screening; Fumarate hydratase, mitochondrial (Homo sapiens), P07954; FH coupled MDH/diaphorase resazurin fluorescence, 15 min; Potency, µM (series often up to 79.9 µM), for inactives: at the top dose activity change, negative = inhibition, most hits filed as inhibitors; actives 0.22% (n = 54,000); note: potency is the fitted concentration of half-maximal effect; % is set by controls: 0 for no effect and ±100 for the full control effect; the screen sought activators but most active calls are inhibition curves; nearly all actives have a fitted effect of over 45% in size
Target sequence (P07954 whole entry, looked up): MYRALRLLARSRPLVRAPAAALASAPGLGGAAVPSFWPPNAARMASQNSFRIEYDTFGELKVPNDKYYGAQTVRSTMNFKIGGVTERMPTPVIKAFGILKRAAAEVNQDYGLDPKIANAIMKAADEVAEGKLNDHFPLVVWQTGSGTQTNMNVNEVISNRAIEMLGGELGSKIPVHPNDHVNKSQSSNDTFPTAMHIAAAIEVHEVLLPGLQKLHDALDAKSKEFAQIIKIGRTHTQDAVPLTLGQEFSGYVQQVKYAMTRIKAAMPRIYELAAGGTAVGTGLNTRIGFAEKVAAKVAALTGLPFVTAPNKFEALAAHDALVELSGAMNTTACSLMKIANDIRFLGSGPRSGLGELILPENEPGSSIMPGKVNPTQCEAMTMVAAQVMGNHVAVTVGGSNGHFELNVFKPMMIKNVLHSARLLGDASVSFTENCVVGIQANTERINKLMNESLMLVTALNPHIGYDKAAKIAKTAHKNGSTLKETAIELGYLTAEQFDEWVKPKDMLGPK
p53null 32C tox: qHTS Screen for Compounds that Selectively Target Cancer Cells with p53 Mutations: Cytotoxicity of p53 Null Cells at the Permissive Temperature; H1299-neo p53 null cells, ATP luminescence, 24 h, 32C; Potency, µM (series often up to 46.1 µM), inactives show top-dose activity change, negative = cytotoxicity, hits mostly cytotoxic; actives 0.62% (n = 55,000); AID 903, 2007;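 note: potency is the fitted concentration of half-maximal effect; 0% = DMSO only and -100% = full killing by 100 µM tamoxifen; nearly all actives have a fitted effect of over 55% in size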
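H1299-neo, 600 cells/well; overnight 37C; cpd up to 46 uM, 24 h at 32C; ATPlite luminescence after 20 min RT; normalized to DMSO (0%) and tamoxifen 100 uM (100% kill); Hill-fit AC50.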
NTMT1 inh: Primary qHTS for Inhibitors of N-terminal methyltransferase 1 (NTMT1): MTaseGlo Assay | actives 2.5% (n = 59,000) | Potency, µM (series often up to 114 µM), inactives show top-dose activity change, negative = inhibition, hits mostly inhibitors | AID 1645870, 2021 | N-terminal Xaa-Pro-Lys N-methyltransferase 1 (Homo sapiens), Q9BV86 | NTMT1 MTase-Glo SAH luminescence, purified enzyme;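 note: potency is the fitted concentration of half-maximal effect; plate controls were DMSO vehicle for no effect and no enzyme for full effect; nearly all actives have a fitted effect of over 65% in size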
Target sequence (Q9BV86 whole entry, looked up): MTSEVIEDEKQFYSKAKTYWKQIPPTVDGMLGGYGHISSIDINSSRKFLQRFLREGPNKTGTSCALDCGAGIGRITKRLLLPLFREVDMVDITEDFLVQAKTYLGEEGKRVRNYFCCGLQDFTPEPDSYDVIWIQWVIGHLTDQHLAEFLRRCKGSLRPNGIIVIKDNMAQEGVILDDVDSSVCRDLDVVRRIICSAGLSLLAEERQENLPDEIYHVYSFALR
p53null 39C tox: qHTS Screen for Compounds that Selectively Target Cancer Cells with p53 Mutations: Cytotoxicity of p53 Null Cells at the Nonpermissive Temperature | H1299 p53-null (neo) cells, 39C, ATPlite viability, 24 h | Potency, µM (top dose mostly 46.1 µM), for inactives: top-dose activity, negative = cell killing, actives largely listed as cytotoxic | actives 0.97% (n = 55,000) | AID 904, 2007;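 note: potency is the fitted concentration of half-maximal effect; 0% = DMSO only and -100% = full killing by 100 µM tamoxifen; nearly all actives have a fitted effect of over 50% in size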
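Following overnight plating at 37C (600 cells/well), H1299-neo or H1299-p53A138V cells are dosed up to 46 uM. Incubation lasts 24 hr at 39C before ATP detection.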
DYRK1A inh-1: Assay for Inhibitors of Dual-Specificity Tyrosine-(Y)-Phosphorylation Regulated Kinase 1A (Kinase-Glo assay); shares compounds with NTMT1 inh; recombinant DYRK1A, Kinase-Glo ATP depletion luminescence; Potency, µM (highest dose often 76.9 µM), for inactives: at the top dose activity change, negative = inhibition, hits mostly inhibitors; actives 80% (n = 100); AID 2705, 2010
CLK4 inh: Kinase Inhibition Study on Inhibitors of CDC-like Kinase 4 (Reaction Biology data): SAR round 2; Reaction Biology kinase assay, 10 uM ATP; Potency, µM, actives largely listed as inhibitors; actives 100% (n = 65); shares compounds with NTMT1 inh; AID 504421, 2011; calls by dose curve
DYRK1A inh-2: Kinase Inhibition Study on Inhibitors of Dyrk1a (Reaction Biology data) | shares compounds with NTMT1 inh | Reaction Biology kinase assay, 10 uM ATP | actives 90% (n = 65) | Potency, µM, most hits filed as inhibitors;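 active = compounds that showed inhibition of Dyrk1a and received a fitted potency; inactive = compounds that showed no inhibition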
CLK2 RBC: Kinase Inhibition Study on Inhibitors of CDC-like Kinase 2 (Reaction Biology data); shares compounds with NTMT1 inh; Reaction Biology kinase assay, 10 uM ATP; Potency, µM, hits mostly inhibitors; actives 90% (n = 65);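 active = compound that inhibits Clk2 kinase in the dose series, with an IC50 potency reported; inactive = no inhibition seen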
CLK3 RBC: Kinase Inhibition Study on Inhibitors of CDC-like Kinase 3 (Reaction Biology data); shares compounds with NTMT1 inh; recombinant CLK3 kinase assay, 10 uM ATP; Potency, µM, actives largely listed as inhibitors; actives 40% (n = 65);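 active = compounds that inhibited Clk3 enough in the ten-dose series to give a half-maximal potency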
DYRK1B RBC: Kinase Inhibition Study on Inhibitors of Dyrk1b (Reaction Biology data) | shares compounds with NTMT1 inh | Recombinant Dyrk1b kinase assay, 10 uM ATP | Potency, µM, actives largely listed as inhibitors | actives 80% (n = 65);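 active = compounds whose dose response shows an inhibitor phenotype against the kinase Dyrk1b; inactive = compounds showing no inhibitor phenotype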
CLK1 RBC: Kinase Inhibition Study on Inhibitors of CDC-like Kinase 1 (Reaction Biology data); shares compounds with NTMT1 inh; recombinant Clk1 kinase assay, 10 uM ATP; Potency, µM, most hits filed as inhibitors; actives 90% (n = 65); AID 504430, 2011;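 active = compounds that block the splicing kinase Clk1 enough to give a fitted half-inhibition concentration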
Sfp PPTase inh: qHTS Assay for Inhibitos of Bacillus subtilis Sfp phosphopantetheinyl transferase (PPTase): Chemistry Optimization Followup; actives 78% (n = 230); purified Sfp PPTase enzyme activity, qHTS; shares compounds with NTMT1 inh; Potency, µM (titrated, usually from 114 µM), inactives show top-dose activity change, negative = inhibition, hits mostly inhibitors; AID 540350, 2011
Bsub HM489 growth: qHTS for Inhibitos of Bacillus subtilis Sfp phosphopantetheinyl transferase (PPTase): Chemistry Optimization Followup in B. Subtilis HM489; actives 50% (n = 220); AID 540353, 2011; B. subtilis HM489 (acpS-) growth, BacTiter-Glo, 5 h; Potency, µM (doses to about 114 µM), inactives show at the highest dose activity change, negative = inhibition, usual class: inhibitors; shares compounds with NTMT1 inh
Sfp PPTase gel: Gel-Based Assay for Inhibitos of Bacillus subtilis Sfp phosphopantetheinyl transferase (PPTase): Chemistry Optimization Followup; shares compounds with NTMT1 inh; Potency, µM (series often up to 250 µM), without a hit: at the top dose activity change, negative = inhibition, hits mostly inhibitors; actives 54% (n = 220); purified Sfp PPTase, gel-based product detection
Sfp inh gel: qHTS Assay for Inhibitors of Bacillus subtilis Sfp phosphopantetheinyl transferase (PPTase): Gel Based Assay; purified Sfp PPTase, gel-based product detection; shares compounds with NTMT1 inh; Potency, µM (series often up to 250 µM), for the others: top-dose activity change, negative = inhibition, hits mostly inhibitors; actives 90% (n = 45); AID 602362, 2012
Sfp inh SAR2: qHTS Assay for Inhibitors of Bacillus subtilis Sfp phosphopantetheinyl transferase (PPTase): SAR Round 2 | shares compounds with NTMT1 inh | purified Sfp enzyme, PPTase activity, qHTS | Potency, µM (series often up to 57.1 µM), for inactives: at the top dose activity change, negative = inhibition, most hits filed as inhibitors | actives 87% (n = 230)
hGST A1-1 inh: qHTS Assay for Inhibitors of Bacillus subtilis Sfp phosphopantetheinyl transferase (PPTase): SAR in hGST A1-1; AID 602391, 2012; hGST A1-1 enzyme activity counter-screen, qHTS; shares compounds with NTMT1 inh; 55 tested, under 10 active; Potency, µM (series often up to 114 µM), for the others: at the top dose activity change, negative = inhibition, hits mostly inhibitors
HSD17B4 counter: Extended Characterization of HPGD Inhibitors: Counterscreen Against HSD17b4; shares compounds with NTMT1 inh; purified HSD17B4, estradiol/NAD+, NADH fluorescence; Potency, µM (highest dose often 57.1 µM), inactives show at the highest dose activity change, negative = inhibition, hits mostly inhibitors; actives 10% (n = 230); AID 743187, 2013
ALDH1A1 inh: Extended Characterization of HPGD Inhibitors: Counterscreen Against ALDH1A1; shares compounds with NTMT1 inh; recombinant ALDH1A1, NADH fluorescence, propionaldehyde/NAD+; Potency, µM (series often up to 57.1 µM), inactives show at the top dose activity change, negative = inhibition, most hits filed as inhibitors; actives 93% (n = 230); AID 743195, 2013
The depositor's hits bear a star; ? = inconclusive; nt = no result given; [ ] = remark or other dose. Shown is part of a subset that was picked to be rich in hits. Unless noted, calls come from the whole dose curve; as a rule, active = well fitted curve in the direction sought with a large enough effect; inconclusive = small, poorly fitted or top-dose-only effect, or another doubt; inactive = no such curve, though single readings can be large; an effect the other way counts as inactive or inconclusive.

SMILES | FH mod | p53null 32C tox | NTMT1 inh | p53null 39C tox | DYRK1A inh-1 | others
COc1cccc(CN2CCN(c3cccc(C(F)(F)F)c3)CC2)c1OC | nt | -12.5% | nt | -12.5% | nt
c1csc(CNc2ncnc3ccc(-c4ccc5c(c4)OCCO5)cc23)c1 | nt | nt | ? | nt | 0.367µM*
COc1cc(NC(=S)N2CCN(c3cccc(C(F)(F)F)c3)CC2)nc2ccccc12 | nt | nt | ? | nt | nt | Sfp PPTase inh=1.87µM*;Bsub HM489 growth=46.9µM*;Sfp PPTase gel=0.794µM*;Sfp inh SAR2=0.65µM*;HSD17B4 counter=-57.0%;ALDH1A1 inh=5.41µM*
COc1cccc(NC(=S)N2CCN(c3ccc(Cl)c(Cl)c3)CC2)n1 | nt | nt | nt | nt | nt | Sfp PPTase inh=?;Bsub HM489 growth=29.6%;Sfp PPTase gel=95.4µM*;Sfp inh gel=107µM*;Sfp inh SAR2=8.13µM*;hGST A1-1 inh=?;HSD17B4 counter=?;ALDH1A1 inh=6.07µM*
Cn1ccc2cc(-c3ccc4ncnc(NCc5cccs5)c4c3)ccc21 | nt | nt | -6.0%[57.5 µM] | nt | ?
CCc1ccccc1-c1nc(NCc2ccc(-c3cccnc3)cc2)c2ccccc2n1 | nt | nt | 14.8% | nt | nt
CN(Cc1nccs1)c1ncnc2ccc(-c3ccc4c(c3)OCO4)cc12 | 2.5% | nt | 7.08µM* | nt | 0.0654µM* | CLK4 inh=0.02*;DYRK1A inh-2=0.051µM*;CLK2 RBC=0.588µM*;CLK3 RBC=4.66µM*;DYRK1B RBC=0.18µM*;CLK1 RBC=0.028µM*
Cc1ccc(OCCn2c(CCNC(=O)c3ccc(C)cc3)nc3ccccc32)cc1 | nt | nt | 2.2%[57.5 µM] | nt | nt
c1cncc(-c2ccc3ncnc(NCc4ccc5c(c4)OCO5)c3c2)c1 | nt | nt | -9.1% | nt | nt
COc1cccc(-c2ccc3ncnc(NCc4cccs4)c3c2)c1 | nt | nt | -20.4% | nt | 7.33µM*
O=C(Nc1ccc(C(F)(F)F)cn1)N1CCN(c2ncccc2C(F)(F)F)CC1 | 1.4% | nt | 3.2%[57.5 µM] | nt | nt
Fc1c(-c2ccc3ncnc(NCc4cccs4)c3c2)ccc2c1OCO2 | nt | nt | ? | nt | 0.184µM* | CLK4 inh=0.128*;DYRK1A inh-2=0.164µM*;CLK2 RBC=4.4µM*;CLK3 RBC=9.33µM*;DYRK1B RBC=2.27µM*;CLK1 RBC=0.31µM*
